Source: PubChem BioAssay AID1159606 (Sanford-Burnham Center for Chemical Genomics, 2016)
In all, about 360,000 compounds went through this assay and about 7,300 (2%) were called active. Rule as the data show it: active = inhibition above about 50%; inactive = the rest. This excerpt belongs to a sample that is enriched for actives.

Test: blockers of TWEAK-induced Fn14 reporter activity – luciferase reporter cells, uHTS, primary screen (AID 1159606)
Settings: TWEAK-stimulated Fn14 reporter cells, luciferase luminescence, 8 h; at 10 µM; stronger effect = higher value

inhibition, active:
Cc1c(NC(=O)c2coc(=O)c(Br)c2)c(=O)n(-c2ccccc2)n1C 65.9%
Nc1ccccc1SC(C[N+](=O)[O-])c1ccccc1 (stereo unspecified) 61.3%
O=C(NC1CC1)c1cccc(Br)c1 84.3%
Clc1ccc2nc(-c3ccccc3)nc(C(Cl)Cl)c2c1 54.4%
COc1ccc(CC(=O)Nc2nc(-c3ccc(F)c(F)c3)cs2)cc1OC 59%
O=C(/C=C\c1cn(-c2ccccc2)nc1-c1cccs1)N1CCOCC1 98.4%
Cc1csc(SCC(=O)Nc2sccc2C#N)n1 56.5%
CC(C)(C)n1ncc2c(=O)n(Cc3ccc(Cl)cc3)cnc21 68.2%
CC(C)Nc1ccc(-n2nc3ccccc3[n+]2[O-])cc1 62.4%
O=C(CN1C(=O)c2ccccc2S1(=O)=O)N1CCc2ccccc21 103%
CC(C)(C)NC(=O)Cn1cnc2cc([N+](=O)[O-])ccc2c1=O 83%
COc1ccc2c(c1OC)C(=O)OC2Nc1nc(-c2ccccc2)cs1 (stereo unspecified) 66.1%
O=C(NCCCO)c1cc2c([nH]c3ccccc32)c(-c2ccc(F)cc2)n1 54.8%
O=C(CCc1ccccc1)Nc1cccc(-c2nnc(-c3ccco3)o2)c1 52.6%
Cc1onc(-c2ccccc2)c1-c1nnc(COC(=O)c2ccc(N(C)C)cc2)o1 54.4%
COc1ccc2c(c1)c(=Cc1ccc(N(C)C)cc1)c1cc(-c3ccccc3)[n+](C)n12 100%
COc1cncc(-c2cnc3sc(NCCc4ccccn4)nn23)c1 64.8%

inhibition, inactive:
C[N+](C)(C)CCNC(=O)c1c[nH]c2ccccc12 -3.99%
O=C(CCc1ccccc1)Nc1nn[nH]n1 -6.61%
CC1(C(=O)Nc2ccc3c(c2)OCCO3)CCN1C(=O)Cc1cc(F)ccc1F (stereo unspecified) -3.09%
O=C(NCc1cccnc1)c1cc(C2CCCN(C(=O)CCCc3ccccc3)C2)on1 (stereo unspecified) 0.68%
Cc1cc(-c2nnc(SCC(=O)Nc3ccc(F)cc3)n2N)n[nH]1 1.35%
COc1cnc(SCc2ccc(Cl)c(Cl)c2)nc1Cl -23.9%
COc1ccccc1CNC(=O)C1CCN(S(=O)(=O)c2ccc3c(c2)OCCO3)CC1 10.5%
CC(Sc1ncnc2c1cnn2-c1ccccc1)C(=O)Nc1ccc(N2CCOCC2)cc1 (stereo unspecified) -20.4%
CCOc1ccc(CCN2C(=O)C(=O)N([C@@H](Cc3ccc(O)cc3)CN3CCC[C@H]3CN3C(=O)C(=O)NC[C@@H]3CC(C)C)C[C@@H]2Cc2ccccc2)cc1 20.7%
CC(C)(C)Oc1ccccc1Nc1nc(NCCO)nc(N2CCCC2)n1 -8.68%
O=C(C(c1ccccc1)c1ccccc1)N1CCN(CC(O)COc2ccccc2)CC1 (stereo unspecified) 3.97%
C[C@H](NC(=O)[C@@H]1CCCN1C(=O)[C@@H]1CCCN1C(=O)c1ccccc1)c1ccccc1 -2.63%
CC(=O)c1ccc(NC(=S)N(Cc2ccccc2)C(C)C2CC2)cc1 (stereo unspecified) 11.1%
Cc1cc2c(cc1S(=O)(=O)NCc1ccc(Cl)cc1)OCC(=O)N2 -8.95%
Cc1ccc(C)c(Cn2nnc3c(=O)[nH]c(C(=O)Nc4ccc(F)cc4)nc32)c1 -5.18%
CCCOc1ccccc1-c1nc(SCCC(=O)O)n[nH]1 -9.1%
CCCc1nc2c3ccccc3ccn2c1Cc1ccccc1C(F)(F)F 8.3%
CN(C)c1nc(N)nc(CSc2nnnn2-c2cccc3ccccc23)n1 -0.11%
COc1ccc(C=C(C#N)C#N)c(CSc2ccccn2)c1 9.11%
CC/C(O)=C1\C(=O)CC(C)(C)CC1=NCCc1nc2ccccc2[nH]1 4.19%
CC(C)CC(CO)N1CCN(C(=O)c2ccc(Cl)cc2Cl)CCC1=O (stereo unspecified) 10.3%
Cc1ccc(C2=NN(C(=O)COc3ncnc4ccccc34)C(c3ccco3)C2)cc1 (stereo unspecified) -54.3%
COc1ccc(-c2c(C)cc3oc(=O)cc(-c4ccccc4)c3c2C)cc1F -37%
OCCc1ccc(NCCc2ccco2)cc1 -21.3%
FC(F)(F)c1cc(C(F)(F)F)c2ccc(N3CCN(c4ccccc4)CC3)nc2n1 -12.2%
Cc1ccc(NC(=O)NC(=O)c2ccccc2)cc1F -37.5%
CC1=NN(c2cccc(Cl)c2)C(=O)C12CC(C)=C(C)CS2 (stereo unspecified) -6.06%
CC(C)Cn1cc(-c2cncc3nccn23)cn1 5.78%
Cc1cc(=O)c2ccc(NC(=O)c3ccccc3)cc2[nH]1 -10.3%
Nc1ccc(S(=O)(=O)Nc2nccc(/C=C/c3ccc(Br)s3)n2)cc1 -5.92%
S=c1[nH]nc(/C=C/c2ccccc2)o1 9.4%
CC(C)NC(=O)c1ccccc1S(=O)c1ccccc1C#N (stereo unspecified) 3.58%
N/C(=N\OC(=O)Nc1ccccc1)c1ccno1 -22.1%
Cc1ccc(C)c(NC(=O)CN(C)C(=O)c2ccc3ncsc3c2)c1 1.46%
CC(Oc1ccc(Cl)cc1)c1ccnn1S(C)(=O)=O (stereo unspecified) 8.92%
CCN(CC)C(=O)[C@H]1C[C@H](CC(=O)NCC23CC4CC(CC(C4)C2)C3)C(=O)N2CCc3c([nH]c4cc(CCC(=O)N(C)C)ccc34)[C@]12C 6.21%
O=C(NCc1ccc(F)cc1)C1CCN(C(=O)Nc2ccc(F)cc2)CC1 31.5%
O=C(NCc1cccc(C(F)(F)F)c1)c1cccc(S(=O)(=O)N2CCN(Cc3ccccc3)CC2)c1 15.4%
O=C(c1ccc(C(F)(F)F)cc1)N1CCC(=O)N([C@H](COCc2ccccc2)Cc2ccccc2)CC1 13.8%
COc1ccc(CCNC(=O)C2CCCN(Cc3nc(-c4cccc(Cl)c4)oc3C)C2)cc1OC (stereo unspecified) 25.8%
Cc1ccc(-c2nc3ccc(Br)cn3c2Cc2ccccc2C(F)(F)F)cc1 5.76%
Cc1cccc(N2CCN(C(=O)COCc3cc(-c4ccc5c(c4)OCO5)on3)CC2)c1C -13.9%
CC1Cc2[nH][nH]c(=O)c2C(C2CCCC2)O1 (stereo unspecified) -6.62%
Brc1ccccc1/C=N/Nc1nc2ccccc2o1 -8.62%
COc1ccc(C(c2nnnn2C2CCCC2)N2CCN(C/C=C/c3ccccc3)CC2)cc1 (stereo unspecified) -2.02%
CC(OC(=O)c1ccc2ccccc2n1)C(=O)c1ccccc1 (stereo unspecified) -11.2%
CC(C)C[C@H]1CNC(=O)C(=O)N1C[C@@H]1CCCN1C[C@H](Cc1ccccc1)N1C[C@H](CC(C)C)N(CC2CCCCCC2)C(=O)C1=O 5.6%
O=c1c2cc(Br)ccc2nc(-c2cccc(Cl)c2)n1O 12.1%
O=C(COC(=O)C1CCCO1)Nc1nc(-c2ccc(F)cc2)cs1 (stereo unspecified) -21.9%
O=C(Nc1ccn(Cc2ccccc2F)n1)c1ccc(COc2ccc(Cl)cc2Cl)o1 33.4%
COc1cccc(-n2c(SCC(=O)NC3CCS(=O)(=O)C3)nc3ccccc3c2=O)c1 (stereo unspecified) 6.23%
Cc1cc(C(=O)OCC(=O)Nc2ccc(F)c(F)c2)c(C)o1 -6.41%
COc1ccc(CCc2nc(-c3cccs3)no2)cc1 -31.5%
CC(=O)C1=CCC(c2ccccc2)N(S(=O)(=O)c2ccc(C)cc2)C1 (stereo unspecified) 15.7%
CC(=O)Nc1ccc(C(=O)CSc2nnc(Cc3ccccc3)o2)cc1 -13.6%
CS(=O)(=O)N(C(=O)NC(=O)NC1CCS(=O)(=O)C1)C1CCCCC1 (stereo unspecified) 13.7%
Cc1ccc(CN2CCCOCCS2(=O)=O)cc1 -9.75%
CCc1cccc(CC)c1NC(=O)COc1ccccc1C(=O)c1cc(C#N)c(=O)n(C2CCCCC2)c1 19.8%
Cc1cccc(NC(=O)C2CC(=O)OC23CCCC3)c1 (stereo unspecified) 14.4%
O=C(NNC(=O)c1cccc(S(=O)(=O)Nc2ccc(Cl)cc2)c1)c1ccc(=O)[nH]c1 12.3%
CC1(C(=O)Nc2cccc3cccnc23)CCN1C(=O)CCC1CCCC1 (stereo unspecified) 8.06%
COC(=O)c1ccccc1SC1CC(=O)N(c2cccc(C)c2)C1=O (stereo unspecified) -5.63%
CCOc1ccc(CCNC(=O)COC(=O)C2CCN(c3ccc(C(F)(F)F)cn3)CC2)cc1OCC 6.43%
O=C(c1ccc2c(c1)N(Cc1ccc(F)cc1)C(=O)CS2)N1CCOCC1 -16.2%
Cc1cccc(NC(=S)N2CCC(C(=O)c3ccc(F)cc3)CC2)c1 -7.96%
CCCCC[C@H](C)N1C[C@@H](COCc2ccccc2)Oc2cc(N3CC[C@@H](N(C)C)C3)ccc2S1(=O)=O -25%
O=[N+]([O-])c1ccccc1/C=N/n1c(COc2ccccc2)n[nH]c1=S 17.8%
COCCc1nn2c(=O)cc(COC(=O)c3cc(OC)c(OC)c(OC)c3)nc2s1 2.03%
COc1cc(C(=O)OCC(=O)N(CC(C)C)C2CCS(=O)(=O)C2)ccc1OCC(C)C (stereo unspecified) -5.97%
CCCC(=O)Nc1ccc(C(=O)NCCCn2ccnc2)cc1 -38.4%
CCN(CC)c1ccc(NC(=O)c2ccc(=O)[nH]c2)cc1S(=O)(=O)Nc1ccc(OC)cc1 9.69%
Cc1sc(NC(=S)NC(=O)c2cccs2)nc1-c1ccc(CC(C)C)cc1 -5.35%
O=C(CSc1ncnc2scc(-c3ccccc3)c12)NCc1ccc2c(c1)OCO2 27.4%
Cn1c(N)c(C(=O)COC(=O)/C=C/c2ccc(OC(F)F)cc2)c(=O)n(C)c1=O -0.1%
